# Laboratory results from PubChem BioAssay.
# Results filed as inconclusive are left out. The source made the active and inactive calls.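 Rule for the calls, unless noted: active = percent response above a set limit, the screen-wide mean plus 3 SD (cut at about 130% in these data); inactive = the rest.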
# Columns and labels:
# [1] = yeast TOR pathway RPL19A-GFP modulators, primary screen, cell-based, S. cerevisiae, multiplex flow cytometry (AID 1862; in the data active = percent of DMSO control GFP below about 86%;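 note: lower values mimic rapamycin by blocking the RPL19A rise seen in DMSO cells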); conditions: S. cerevisiae RPL19A-GFP strain, flow cytometry fluorescence, 3 h; at 10 µM; stronger effect = lower value
# [2] = modulators of MEP2-GFP levels in yeast, primary screen, S. cerevisiae, multiplex flow cytometry (AID 1867;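 active = GFP response, as percent of the DMSO control, above the screen-wide mean plus 3 SD, about 139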;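 note: median GFP channel fluorescence of barcode-gated MEP2-GFP cells measured by flow cytometry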); conditions: S. cerevisiae MEP2-GFP strain, 3 h, at 10 µM, stronger effect = higher value, 100% means same as DMSO wells
# [3] = modulators of CIT2-GFP expression in yeast, primary screen, S. cerevisiae, GFP fusion, multiplex flow cytometry (AID 1870); conditions: 3 h, at 10 µM, stronger effect = higher value;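 note: barcoded CIT2-GFP strain pooled with four other GFP strains with rapamycin as positive control; median GFP fluorescence per well over plate mean of DMSO wells so 100% = DMSO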
# [4] = modulators of LAP4-GFP expression in yeast, primary screen, S. cerevisiae, multiplex flow cytometry (AID 1873;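 active = GFP signal, as percent of the solvent control, above the screen mean plus 3 SD, about 149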); conditions: 3 h, at 10 µM, stronger effect = higher value
# [5] = modulators of AGP1-GFP expression in yeast TOR pathway, primary screen, cell-based, multiplex flow cytometry, S. cerevisiae (AID 1887;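 active = GFP signal above the screen-wide mean plus 3 SD, that is over about 124.5% of the solvent control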;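 note: AGP1-GFP fusion strain of S. cerevisiae within a five-strain barcoded multiplex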); conditions: 3 h, at 10 µM, stronger effect = higher value
# [6] = inhibitors of CD8+ T cell-vesicle binding, pilot screen, LFA-1/ICAM-1 modulator project, MLPCN validation set, flow cytometry (AID 2523;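 active = response below a set limit, under 55% cells CD8-positive and vesicle-bound, and CD8 cells' 90th-percentile brightness under 279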;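 for vesicle binding response: mean PE anti-B7-1 fluorescence of CD8+ cells relative to row control; 100% = QL9-loaded vesicles with DMSO vehicle in the same plate row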); conditions: 2C mouse CD8+ T cells, at 7 µM, stronger effect = lower value; double positive events: measured here: CD8+/vesicle+ event percentage
# [7] = molecular target: Integrin beta-1 (Homo sapiens) + Integrin alpha-4 (Homo sapiens) (UniProt P13612+P05556); experiment: inhibition of HUTS-21 binding to VLA-4, pilot screen, VLA-4 allosteric modulator project, U937 cells, HUTS-21 mAb, flow cytometry, validation set (AID 2674;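 active = inhibition above 50%, about 3 SD of the validation set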;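 note: antibody binding induced by the VLA-4 ligand LDV present at three times its Kd; 0% = LDV ligand with antibody and no compound and 100% = antibody without LDV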); conditions: HUTS-21 LIBS mAb binding, at 6.7 µM, stronger effect = higher value, binding induced by LDV ligand
# Integrin beta-1 (Homo sapiens) + Integrin alpha-4 (Homo sapiens), sequence (P05556 whole entry, looked up): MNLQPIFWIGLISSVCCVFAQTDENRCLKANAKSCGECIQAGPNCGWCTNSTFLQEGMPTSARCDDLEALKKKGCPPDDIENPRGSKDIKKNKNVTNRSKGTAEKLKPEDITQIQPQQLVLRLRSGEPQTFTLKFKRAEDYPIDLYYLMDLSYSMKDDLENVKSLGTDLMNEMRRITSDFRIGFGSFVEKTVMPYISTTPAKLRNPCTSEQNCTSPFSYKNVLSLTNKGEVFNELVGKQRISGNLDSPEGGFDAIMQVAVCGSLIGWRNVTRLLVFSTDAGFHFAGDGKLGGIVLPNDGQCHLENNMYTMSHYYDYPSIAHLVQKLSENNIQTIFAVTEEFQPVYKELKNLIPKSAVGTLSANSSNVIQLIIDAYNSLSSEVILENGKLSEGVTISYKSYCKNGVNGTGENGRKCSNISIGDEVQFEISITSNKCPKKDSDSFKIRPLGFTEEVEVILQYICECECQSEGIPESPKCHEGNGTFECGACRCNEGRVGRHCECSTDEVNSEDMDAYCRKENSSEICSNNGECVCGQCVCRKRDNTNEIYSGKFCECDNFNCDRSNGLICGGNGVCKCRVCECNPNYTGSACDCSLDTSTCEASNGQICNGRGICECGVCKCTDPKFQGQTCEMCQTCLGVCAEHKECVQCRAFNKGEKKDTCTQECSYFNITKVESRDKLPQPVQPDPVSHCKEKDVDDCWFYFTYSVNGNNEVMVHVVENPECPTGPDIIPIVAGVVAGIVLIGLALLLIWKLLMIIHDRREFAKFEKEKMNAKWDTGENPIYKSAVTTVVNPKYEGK
# Integrin beta-1 (Homo sapiens) + Integrin alpha-4 (Homo sapiens), sequence (P13612 whole entry, looked up): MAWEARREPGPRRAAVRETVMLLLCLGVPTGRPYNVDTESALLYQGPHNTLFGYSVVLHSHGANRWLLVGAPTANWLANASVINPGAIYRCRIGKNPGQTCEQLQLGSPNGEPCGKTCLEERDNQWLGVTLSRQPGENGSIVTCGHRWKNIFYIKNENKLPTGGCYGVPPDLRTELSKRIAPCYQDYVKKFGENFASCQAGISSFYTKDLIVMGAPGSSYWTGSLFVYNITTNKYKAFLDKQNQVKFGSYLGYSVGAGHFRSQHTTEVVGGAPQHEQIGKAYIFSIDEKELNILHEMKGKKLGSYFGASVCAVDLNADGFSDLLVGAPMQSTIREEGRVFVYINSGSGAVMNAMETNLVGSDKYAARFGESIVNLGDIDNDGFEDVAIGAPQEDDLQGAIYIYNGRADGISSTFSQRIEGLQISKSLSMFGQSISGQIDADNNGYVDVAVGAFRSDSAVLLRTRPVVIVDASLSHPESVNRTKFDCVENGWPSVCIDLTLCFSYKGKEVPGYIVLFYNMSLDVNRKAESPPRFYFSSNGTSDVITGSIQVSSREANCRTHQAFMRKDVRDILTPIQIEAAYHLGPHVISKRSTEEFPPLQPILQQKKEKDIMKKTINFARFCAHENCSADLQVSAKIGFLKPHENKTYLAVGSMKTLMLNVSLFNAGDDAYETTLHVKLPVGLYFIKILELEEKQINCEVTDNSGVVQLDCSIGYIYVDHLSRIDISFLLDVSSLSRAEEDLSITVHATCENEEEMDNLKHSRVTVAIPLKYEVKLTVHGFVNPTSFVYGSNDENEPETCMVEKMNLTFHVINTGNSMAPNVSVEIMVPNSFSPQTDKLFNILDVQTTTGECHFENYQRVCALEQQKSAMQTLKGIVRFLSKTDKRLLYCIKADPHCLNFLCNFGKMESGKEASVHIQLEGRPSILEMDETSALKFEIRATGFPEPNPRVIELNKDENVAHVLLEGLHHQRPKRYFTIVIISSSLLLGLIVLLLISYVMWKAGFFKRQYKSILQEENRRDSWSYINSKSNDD
# [8] = superoxide lowering in aged yeast cells, pilot screen, validation compound set (AID 2706;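 active = superoxide response below 65% of plate, a cut near 3 SD across the whole screen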;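 note: yeast exposed to compound for one week at 30 degrees C before staining; 100% = mean of all compound wells on the same plate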); conditions: S. cerevisiae aging, superoxide DHE fluorescence; at 10 µM; stronger effect = lower value
# [9] = molecular target: Beta-adrenergic receptor kinase 1 (Homo sapiens) (UniProt P25098); experiment: GRK2 binders displacing RNA aptamer, biochemical, validation, human GRK2, bead flow cytometry (AID 488806;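 active = aptamer binding inhibition above 30%, about 3 SD of noise from non-fluorescent compounds; inactive = inhibition at or below 30%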); conditions: bead-bound GRK2, FAM-aptamer displacement, at 10 µM, stronger effect = higher value
# Beta-adrenergic receptor kinase 1 (Homo sapiens), sequence (P25098 whole entry, looked up): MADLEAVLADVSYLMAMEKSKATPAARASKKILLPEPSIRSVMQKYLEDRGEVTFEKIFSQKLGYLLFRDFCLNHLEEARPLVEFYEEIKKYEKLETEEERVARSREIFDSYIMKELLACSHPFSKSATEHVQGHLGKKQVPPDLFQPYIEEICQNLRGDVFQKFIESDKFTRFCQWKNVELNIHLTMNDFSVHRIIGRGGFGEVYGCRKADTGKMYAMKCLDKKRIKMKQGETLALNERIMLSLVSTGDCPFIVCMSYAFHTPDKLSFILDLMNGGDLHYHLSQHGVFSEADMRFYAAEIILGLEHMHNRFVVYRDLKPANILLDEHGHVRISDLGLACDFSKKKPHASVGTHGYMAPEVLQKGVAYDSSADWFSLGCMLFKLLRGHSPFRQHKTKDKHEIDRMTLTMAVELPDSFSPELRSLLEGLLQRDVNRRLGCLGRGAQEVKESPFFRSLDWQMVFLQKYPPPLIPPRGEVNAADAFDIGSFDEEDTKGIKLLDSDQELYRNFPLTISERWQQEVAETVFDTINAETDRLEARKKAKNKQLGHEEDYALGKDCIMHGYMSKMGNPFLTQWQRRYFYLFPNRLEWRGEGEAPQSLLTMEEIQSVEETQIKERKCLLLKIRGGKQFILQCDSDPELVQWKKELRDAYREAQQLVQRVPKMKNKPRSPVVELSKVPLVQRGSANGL
# [10] = molecular target: Beta-2 adrenergic receptor (Homo sapiens) (UniProt P07550); experiment: beta2AR agonists driving receptor internalization, pilot screen, cell-based, FAP fluorogen, flow cytometry, validation set (AID 504459;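 active = percent response above 42, roughly 3 SD of non-fluorescent test compounds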;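 note: agonist-driven loss of surface beta2AR via internalization measured by FAP dye flow cytometry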); conditions: Am2.2-beta2AR cells, FAP surface receptor flow cytometry; at 10 µM; stronger effect = higher value
# Beta-2 adrenergic receptor (Homo sapiens), sequence (P07550 whole entry, looked up): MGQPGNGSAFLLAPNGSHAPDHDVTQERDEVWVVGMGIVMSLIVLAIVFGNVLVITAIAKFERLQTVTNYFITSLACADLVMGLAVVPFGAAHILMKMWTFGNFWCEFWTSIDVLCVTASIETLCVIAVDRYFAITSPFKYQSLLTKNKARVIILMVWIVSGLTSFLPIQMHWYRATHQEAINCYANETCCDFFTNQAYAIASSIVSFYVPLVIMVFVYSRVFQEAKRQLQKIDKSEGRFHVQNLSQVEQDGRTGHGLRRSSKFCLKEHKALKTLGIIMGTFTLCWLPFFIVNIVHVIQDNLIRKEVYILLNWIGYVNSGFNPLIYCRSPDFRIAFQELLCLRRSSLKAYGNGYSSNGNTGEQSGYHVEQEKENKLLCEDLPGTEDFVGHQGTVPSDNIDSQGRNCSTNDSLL
# [11] = molecular target: AP-2 complex subunit beta (Homo sapiens) (UniProt P63010); experiment: inhibitors of arrestin peptide binding to AP2, pilot screen, biochemical, validation set, GST-AP2 beads, flow cytometry (AID 504541;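 active = inhibition above 54%, about 3 SD of non-fluorescent compounds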;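 note: AP2 carries R879A mutation and is captured from E. coli lysate; bead-bound FITC arrestin peptide fluorescence measuring arrestin peptide binding to AP2; 0% = DMSO wells and 100% = excess unlabeled arrestin peptide control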); conditions: FITC arrestin peptide, at 10 µM, stronger effect = higher value, AP2 beta2 appendage fragment, R879A mutant
# AP-2 complex subunit beta (Homo sapiens), sequence (P63010 whole entry, looked up, the tested form may be a part, one chain of several): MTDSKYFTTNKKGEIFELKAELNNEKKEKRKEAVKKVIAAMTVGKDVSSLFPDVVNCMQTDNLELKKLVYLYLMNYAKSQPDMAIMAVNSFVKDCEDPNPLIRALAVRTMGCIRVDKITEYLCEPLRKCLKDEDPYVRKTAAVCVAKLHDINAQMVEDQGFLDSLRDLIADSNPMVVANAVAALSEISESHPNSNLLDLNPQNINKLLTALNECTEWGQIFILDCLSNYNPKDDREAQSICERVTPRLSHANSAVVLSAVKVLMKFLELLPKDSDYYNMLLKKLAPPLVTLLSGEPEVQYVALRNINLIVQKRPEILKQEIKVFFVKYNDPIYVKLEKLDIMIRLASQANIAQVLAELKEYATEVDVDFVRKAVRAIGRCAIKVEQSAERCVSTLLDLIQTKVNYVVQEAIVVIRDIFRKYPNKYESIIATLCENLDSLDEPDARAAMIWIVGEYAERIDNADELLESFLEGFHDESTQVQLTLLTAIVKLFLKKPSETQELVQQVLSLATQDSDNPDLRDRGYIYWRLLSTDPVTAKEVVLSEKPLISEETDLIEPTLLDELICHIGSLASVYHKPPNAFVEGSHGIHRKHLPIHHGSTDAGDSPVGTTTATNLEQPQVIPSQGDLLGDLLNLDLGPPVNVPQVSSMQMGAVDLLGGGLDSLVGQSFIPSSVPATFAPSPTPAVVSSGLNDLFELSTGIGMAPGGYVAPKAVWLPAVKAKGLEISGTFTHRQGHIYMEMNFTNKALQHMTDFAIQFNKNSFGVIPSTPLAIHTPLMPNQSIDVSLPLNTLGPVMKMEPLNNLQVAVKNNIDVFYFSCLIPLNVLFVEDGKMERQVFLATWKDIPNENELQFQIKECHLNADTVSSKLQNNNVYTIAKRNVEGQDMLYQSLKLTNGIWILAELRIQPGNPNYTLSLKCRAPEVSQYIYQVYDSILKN
# [12] = yeast V-ATPase proton transport modulators, S. cerevisiae, pHLuorin, HTS validation (AID 504600; in the data active = response above about 15%;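 note: plate controls were DMSO for no effect and reference compound for full effect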); conditions: S. cerevisiae pHLuorin cytosolic pH, at 10 µM, stronger effect = higher value
# [13] = system: anti-desmoglein-3 scFv antibody binding to human DSG3; experiment: inhibitors of anti-DSG3 scFv binding to DSG3, pilot screen, biochemical, validation compound set, bead-based, flow cytometry (AID 588368;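 active = binding below the plate cutoff, the plate median minus 3 SD, with a reading above zero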;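 note: signal is the median channel fluorescence of bead-bound GFP antibody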); conditions: Protein G beads, DSG3-Fc, scFv-GFP binding, at 10 µM, stronger effect = lower value
# [14] = inhibitors of fungal efflux pumps CDR1, CDR2, MDR1, pilot screen, validation compound set, multiplex, phenotypic (AID 588506;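 active = efflux inhibition above 0.42, the validation set average plus 4 SD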;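 note: Nile Red retained in cells so higher fluorescence means more efflux inhibition; 0 = negative control wells and 1 = enniatin B 25 µM full block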); conditions: S. cerevisiae pump-expressing triplex, Nile Red efflux flow cytometry; at 10 µM; stronger effect = higher value; the pumps come from Candida albicans
# [15] = molecular target: ATP-binding cassette sub-family B member 6 (Homo sapiens) (UniProt Q9NP58); experiment: ABCB6 transporter inhibitors, pilot screen, K562-ABCB6 cells, flow cytometry, validation set (AID 588550;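 active = inhibition above the screen-wide mean plus 3 SD, about 51%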;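 note: 0% = DMSO wells and 100% = benzethonium chloride 70 µM positive control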); conditions: K562-ABCB6 porphyrin accumulation, 1 h, at 10 µM, stronger effect = higher value
# ATP-binding cassette sub-family B member 6 (Homo sapiens), sequence (Q9NP58 whole entry, looked up): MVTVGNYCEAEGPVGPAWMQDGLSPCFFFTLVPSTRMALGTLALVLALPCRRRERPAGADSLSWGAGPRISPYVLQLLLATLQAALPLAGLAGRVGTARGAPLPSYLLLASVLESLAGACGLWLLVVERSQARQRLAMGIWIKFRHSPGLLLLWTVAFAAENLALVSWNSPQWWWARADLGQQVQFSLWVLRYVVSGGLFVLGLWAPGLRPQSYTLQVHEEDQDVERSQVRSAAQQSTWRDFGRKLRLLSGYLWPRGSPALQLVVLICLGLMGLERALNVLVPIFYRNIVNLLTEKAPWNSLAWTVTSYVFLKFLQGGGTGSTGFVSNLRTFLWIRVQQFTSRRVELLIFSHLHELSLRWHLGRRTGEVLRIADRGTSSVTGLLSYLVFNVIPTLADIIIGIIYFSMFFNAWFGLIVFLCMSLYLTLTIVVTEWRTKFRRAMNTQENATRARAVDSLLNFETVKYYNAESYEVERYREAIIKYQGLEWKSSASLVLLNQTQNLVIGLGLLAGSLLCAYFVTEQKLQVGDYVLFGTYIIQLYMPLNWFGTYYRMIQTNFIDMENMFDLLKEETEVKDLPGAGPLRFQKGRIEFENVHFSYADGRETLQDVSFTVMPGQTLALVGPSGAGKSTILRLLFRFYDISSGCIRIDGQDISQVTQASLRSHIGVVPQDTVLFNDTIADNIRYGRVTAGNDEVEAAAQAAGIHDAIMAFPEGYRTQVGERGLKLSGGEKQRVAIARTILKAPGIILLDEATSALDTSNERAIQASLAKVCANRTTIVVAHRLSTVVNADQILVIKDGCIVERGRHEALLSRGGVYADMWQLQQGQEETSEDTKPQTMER
# [16] = promoters of myeloid differentiation in arrested cells, primary screen, cell-based, GFP/MAC1 double positive, flow cytometry, validation set (AID 588685;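 active = differentiation response of at least 50%, scaled between solvent and reference control, from cells with both markers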;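 note: compound exposure lasts four days before antibody staining and flow analysis; 0% = DMSO wells and 100% = 5 µM fulvestrant positive control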); conditions: ER-HoxA9 marrow cells, stronger effect = higher value, normalized: vehicle 0, fulvestrant 100
Compound,percent of DMSO control GFP [1],GFP response vs DMSO [2],percent response of DMSO control [3],GFP response vs DMSO [4],"GFP response, % of DMSO [5]",double positive events [6],vesicle binding response [6],inhibition [7],superoxide response (% of plate) [8],aptamer binding inhibition [9],response [10],inhibition [11],response [12],binding (% of control) [13],efflux inhibition (fraction of control) [14],inhibition [15],differentiation response [16]
COc1ccc2c(c1O)Cc1ccccc1C2=O,94.8% (inactive),139% (inactive),110% (inactive),84.7% (inactive),92.4% (inactive),56.5%,220% (inactive),-13.9% (inactive),117% (inactive),0% (inactive),0.34% (inactive),46.1% (inactive),-2.94% (inactive),104% (inactive),-0.06 (inactive),109% (active),-0.82% (inactive)
COc1ccc(C2NCCC3(O)CCCCC23)c(OC)c1OC (stereo not given),98.8% (inactive),99.6% (inactive),93.9% (inactive),107% (inactive),97.4% (inactive),57.7%,199% (inactive),-11.3% (inactive),105% (inactive),1% (inactive),-8.95% (inactive),10.4% (inactive),-2.26% (inactive),102% (inactive),-0.06 (inactive),6% (inactive),-18.4% (inactive)
COCC1CCCN(Cc2cn[nH]c2-c2cc3ccccc3o2)C1 (stereo not given),95.9% (inactive),109% (inactive),83.4% (inactive),115% (inactive),102% (inactive),63.3%,181% (inactive),-14.1% (inactive),98.3% (inactive),2% (inactive),-14.2% (inactive),0.03% (inactive),1.33% (inactive),99.9% (inactive),0.05 (inactive),7% (inactive),5.6% (inactive)
Cc1ccc(CSCC(=O)N2CCCC2)cc1,102% (inactive),98.7% (inactive),101% (inactive),106% (inactive),106% (inactive),63.7%,132% (inactive),20.4% (inactive),95% (inactive),-2% (inactive),7.33% (inactive),-2.44% (inactive),-8.52% (inactive),97.9% (inactive),-0.05 (inactive),0% (inactive),-8.96% (inactive)
O=C(O)CCCCCN1C(=O)C(=O)/C(=C(/O)c2ccccc2)C1c1ccccc1 (stereo not given),99.5% (inactive),97.4% (inactive),98.6% (inactive),119% (inactive),102% (inactive),63.1%,212% (inactive),-5.89% (inactive),103% (inactive),7% (inactive),-2.6% (inactive),-10.9% (inactive),-1.69% (inactive),98% (inactive),-0.06 (inactive),7% (inactive),7.2% (inactive)
CC(C)(S)[C@@H](N)C(=O)O,97.8% (inactive),109% (inactive),87.2% (inactive),101% (inactive),98.9% (inactive),62.5%,177% (inactive),0.94% (inactive),85% (inactive),6% (inactive),1.94% (inactive),-6.4% (inactive),0.19% (inactive),98.2% (inactive),0.08 (inactive),5% (inactive),7.2% (inactive)
CC1(c2ccccc2)CC(C)(C)N2C(=O)C(=O)c3cccc1c32 (stereo not given),108% (inactive),97.4% (inactive),99.6% (inactive),81.1% (inactive),95.7% (inactive),60.1%,148% (inactive),-7.25% (inactive),109% (inactive),4% (inactive),20.4% (inactive),0.89% (inactive),3.44% (inactive),98.7% (inactive),0.15 (inactive),5% (inactive),0.8% (inactive)
CC1(C)Oc2ccc(C#N)cc2[C@@H](N2CCCC2=O)[C@@H]1O,97.9% (inactive),115% (inactive),116% (inactive),78.7% (inactive),99.1% (inactive),63%,180% (inactive),2.58% (inactive),93% (inactive),-1% (inactive),-6.3% (inactive),1.01% (inactive),0.27% (inactive),100% (inactive),-0.09 (inactive),6% (inactive),0% (inactive)
CC(C)(C)C(=O)NCCCNc1ccc([N+](=O)[O-])cc1,103% (inactive),123% (inactive),93.9% (inactive),95.2% (inactive),104% (inactive),67.3%,295% (inactive),5.49% (inactive),86% (inactive),-1% (inactive),-6.07% (inactive),22% (inactive),1.78% (inactive),110% (inactive),-0.06 (inactive),15% (inactive),12.3% (inactive)
COC(=O)c1[nH]c(=O)c2ccccc2c1O,101% (inactive),95.2% (inactive),101% (inactive),110% (inactive),100% (inactive),62.3%,159% (inactive),0.94% (inactive),104% (inactive),1% (inactive),-13.2% (inactive),-7.21% (inactive),2.12% (inactive),101% (inactive),0.01 (inactive),109% (active),18.4% (inactive)
